# Measured values taken from PubChem BioAssay.
# “And” between values parts separate entries of the source, which are not always exact repeats. Equal values may be shown once. Inconclusive results are not listed. The source made the active and inactive calls.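 The calls were made as follows, unless noted: active = thallium flux through the channel raised or lowered by more than 3 SD from vehicle-only wells, actives on both sides; inactive = the rest.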
# What was measured:
# [1] = polyglutamine-triggered caspase-3 activation inhibitors, cell-based (AID 1583); settings: polyglutamine-induced caspase-3 activation, cell assay; stronger effect = higher value;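 tested at 10 µM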
# [2] = suppressors of polyQ aggregation in yeast, 75Q-TubU reporter (AID 1593); settings: Yeast 75Q polyglutamine aggregation reporter
# [3] = modulation of C. elegans fzo-1 (AID 1259413; call rule not given here;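 also: fzo-1 mutant C. elegans worms in liquid wells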); settings: C. elegans fzo-1 modulator screen, mean read-out; stronger effect = higher value
# [4] = differential killing of epithelial or mesenchymal cells, primary screen, imaging, PC-3E GFP, TEM4-18 mCherry, co-culture (AID 1345086;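 active = compounds killing one labelled cell type while sparing the other, by normalised counts and ratio limits, not self-fluorescent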;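 as to all read-outs here: cells exposed to compound for 72 h before imaging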;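 as to red/green cell ratio (normalised): normalised mesenchymal count divided by normalised epithelial count so high means epithelial killing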); settings: imaging cell counts, at 1 µM; for red/green cell ratio (normalised): actives lie on both sides
# [5] = test system: Neuropilin-2 / VEGF-C interaction (human); assay: inhibitors of NRP2–VEGF-C binding, biochemical, microplate binding format, z-score (AID 743281; call rule not given here); settings: microplate NRP2/VEGF-C binding assay; stronger effect = lower value
# [6] = test system: Hepatitis C virus NS3 helicase; assay: HCV NS3 helicase inhibitors, primary screen, biochemical, fluorescence polarization, LOPAC1280 library (AID 687035; in the data active = inhibition above about 37%); settings: Purified HCV NS3 helicase, Cy5-dT15 ssDNA binding fluorescence polarization; stronger effect = higher value; concentration not given here
# [7] = Cy5 fluorescence quenching or enhancement artefacts, artefact control for HCV NS3 helicase inhibitor project, biochemical, LOPAC1280 (AID 687037; call rule not given here); settings: Cy5-DNA-NS3h complex fluorescence interference counterscreen
# [8] = phospholipid biosynthesis inhibitors in animal cells, primary screen, cell-based, LOPAC library, screen 4 (AID 1347384; call rule not given here); settings: phospholipid biosynthesis inhibition screen, at 10 µM
# [9] = viability rescue of complex I mutant cybrids, primary screen, cell-based, galactose medium, ATP luminescence (AID 1645843;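 active = z-score of at least 1.8 in each of two replicates, scored against plate mean and spread of sample wells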;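 also: positive z means more ATP and so rescue of galactose-driven cybrid death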); settings: complex I mutant cybrid cells, 72 h, stronger effect = higher value
# F380Y/beta1 = assay: modulators of BK channel variants, profiling panel, selectivity assay, cell-based, U2OS BacMam, thallium flux, beta subunits (AID 1259406); settings: at 30 µM;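 also: initial slope of Thallos dye fluorescence rise after thallium is added; log ratio against the mean of 0.3% DMSO vehicle wells on the same plate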
# F380Y/beta4 = assay: as above; settings: at 30 µM
# [10] = molecular target: Calcium-activated potassium channel subunit alpha-1 (Homo sapiens) + Leucine-rich repeat-containing protein 26 (Homo sapiens) (UniProt Q12791+Q2I0M4); assay: as above; settings: F380Y/Slo1WT/gamma1, at 30 µM
# Chain of Calcium-activated potassium channel subunit alpha-1 (Homo sapiens) + Leucine-rich repeat-containing protein 26 (Homo sapiens) (Q2I0M4 whole entry, looked up, one chain of several): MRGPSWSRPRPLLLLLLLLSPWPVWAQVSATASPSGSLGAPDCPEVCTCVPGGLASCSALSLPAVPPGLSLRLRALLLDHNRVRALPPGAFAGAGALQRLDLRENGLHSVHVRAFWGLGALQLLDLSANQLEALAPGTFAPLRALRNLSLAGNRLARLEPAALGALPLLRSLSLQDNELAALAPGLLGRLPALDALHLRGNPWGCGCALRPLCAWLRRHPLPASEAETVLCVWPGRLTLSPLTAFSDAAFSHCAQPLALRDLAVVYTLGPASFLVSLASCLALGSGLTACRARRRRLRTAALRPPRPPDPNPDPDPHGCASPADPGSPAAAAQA
# R275C/beta4 = assay: as above; settings: at 30 µM
# [11] = growth inhibition of DIPG glioma cells, dose response, cell-based, SU-DIPG-XIII, MIPE4.0, CellTiter-Glo, qHTS (AID 1347061; cut-off not given, nearly all actives have AC50 up to about 37 µM;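 also: cells exposed to compound for 48 hours before readout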); settings: SU-DIPG-XIII viability, CellTiter-Glo ATP luminescence
# [12] = growth inhibition of DIPG glioma cells, dose response, cell-based, JHH-DIPG-1, MIPE4.0, CellTiter-Glo, qHTS (AID 1347062; cut-off not given, nearly all actives have AC50 up to about 27 µM); settings: JHH-DIPG-1 viability, CellTiter-Glo ATP luminescence
# [13] = growth inhibition of DIPG glioma cells, dose response, cell-based, SU-DIPG-IV, MIPE4.0, CellTiter-Glo, qHTS (AID 1347063; cut-off not given, nearly all actives have AC50 up to about 30 µM;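 also: compound exposure lasted 48 hours before the viability readout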); settings: SU-DIPG-IV viability, CellTiter-Glo ATP luminescence
# [14] = modifiers of HSF1 nuclear foci, imaging, Selleck Cancer Library (AID 1347162; in the data active = plate-normalised HSF1 focus index below about 0.46); settings: human cells, at 10 µM; SSMD: measured here: HSF1 foci SSMD mean; cell count: measured here: cell number; plate-normalised HSF1 focus index: stronger effect = lower value
# [15] = survival rescue of mitochondrial mutant cells in low glucose, primary screen, MELAS cybrids, Rieske KO mouse fibroblasts, CellTiter-Glo (AID 1508586;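 active = mean z-score across replicates of 1.96 or higher in either the MELAS or the Rieske mutant cell line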;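 also: z relative to plate mean and SD of compound and empty wells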)
# [16] = molecular target: NAD(+) hydrolase SARM1 (Homo sapiens) (UniProt Q6SZW1); assay: SARM1 TIR NADase inhibitors, cell lysate, NAD-Glo luminescence (AID 1508614;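 active = compound whose remaining NAD level is above about 45 nM, limit read from the data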;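 also: higher remaining NAD means stronger inhibition of SARM1 NADase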); settings: SAM-TIR HEK293T lysate NADase, at 1 µM, stronger effect = higher value
# Chain of NAD(+) hydrolase SARM1 (Homo sapiens) (Q6SZW1 whole entry, looked up): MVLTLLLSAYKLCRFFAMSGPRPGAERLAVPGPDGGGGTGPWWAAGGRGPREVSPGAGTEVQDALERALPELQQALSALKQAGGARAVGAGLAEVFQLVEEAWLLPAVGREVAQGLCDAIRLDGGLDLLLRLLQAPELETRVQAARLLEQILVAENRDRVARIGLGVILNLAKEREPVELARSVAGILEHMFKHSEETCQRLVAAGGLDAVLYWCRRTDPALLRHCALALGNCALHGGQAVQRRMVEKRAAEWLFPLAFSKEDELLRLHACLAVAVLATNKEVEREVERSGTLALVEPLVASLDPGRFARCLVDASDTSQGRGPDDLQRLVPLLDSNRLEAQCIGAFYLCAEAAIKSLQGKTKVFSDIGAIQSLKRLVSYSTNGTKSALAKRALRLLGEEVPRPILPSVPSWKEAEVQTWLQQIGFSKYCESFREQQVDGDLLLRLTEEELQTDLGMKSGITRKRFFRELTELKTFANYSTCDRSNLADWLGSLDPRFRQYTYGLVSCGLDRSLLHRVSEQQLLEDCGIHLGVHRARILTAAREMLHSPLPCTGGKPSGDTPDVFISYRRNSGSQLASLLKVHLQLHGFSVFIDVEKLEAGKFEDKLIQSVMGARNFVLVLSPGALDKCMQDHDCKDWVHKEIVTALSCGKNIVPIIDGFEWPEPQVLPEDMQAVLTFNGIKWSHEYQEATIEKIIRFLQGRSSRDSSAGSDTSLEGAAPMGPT
# [17] = test system: Aerobactin synthetase IucA (Klebsiella pneumoniae); assay: IucA aerobactin synthetase inhibitors, biochemical, Tocris library, absorbance (AID 1345561; call rule not given here;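 also: 100% = enzyme without compound and 0% = no enzyme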); settings: purified IucA enzyme assay, absorbance (OD) read-out; stronger effect = lower value;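 tested at 8 µM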
# [18] = measured here: epithelial PC-3E GFP cell survival
# [19] = measured here: mesenchymal TEM4-18 mCherry cell survival
# [20] = MELAS cybrid survival, CellTiter-Glo 48 h, stronger effect = higher value
# [21] = Rieske KO mouse fibroblast survival, CellTiter-Glo 72 h
compound,measurement,setting,value
CC[C@@H]1/C=C/C=C/C[C@H](C)[C@@H](O)[C@](C)(O)C(=O)[C@H](C)[C@@H](O)[C@H](C)C(=O)[C@H](C)[C@@H](O)[C@H](C)/C=C/C(=O)O[C@H]2[C@@H](C)[C@@H](CC1)O[C@@]1(CC[C@@H](C)[C@@H](C[C@H](C)O)O1)[C@@H]2C,inhibition,[1],-0.04%
same,score,[2],-0.11
same,mean signal,[3],201 (inactive)
same,red/green cell ratio (normalised),[4],0.51 (inactive)
same,normalised cell number,[4]; [18],1.1
same,normalised cell number,[4]; [19],0.56
COc1ccc2c(c1)C13CCCC[C@@H]1C(C2)N(C)CC3 (some centres not stated),z-score,[5],-0.757 (inactive)
same,mean signal,[3],229 (inactive)
COC(=O)N1CCN(C(=O)Cc2ccc(Cl)c(Cl)c2)C(CN2CCCC2)C1 (configuration not stated),inhibition,[6],-4% (inactive)
same,fluorescence ratio (interference),[7],1 (inactive)
same,z-score,[5],1.19 (inactive)
same,mean signal,[3],274 (inactive)
same,outcome,[8],inactive
same,z-score,[9],-0.09 (inactive) and 0.285 (inactive)
same,log fold change Tl+ flux,F380Y/beta1,0.0396 (inactive)
same,log fold change Tl+ flux,F380Y/beta4,0.0372 (inactive)
same,log fold change Tl+ flux,[10],-0.0265 (inactive)
same,log fold change Tl+ flux,R275C/beta4,0.0175 (inactive)
CC(C)[C@]12O[C@H]1[C@@H]1O[C@]13[C@]1(O[C@H]1C[C@H]1C4=C(CC[C@@]13C)C(=O)OC4)[C@@H]2O,z-score,[5],0.859 (inactive)
same,mean signal,[3],159 (inactive)
same,outcome,[11],inactive
same,outcome,[12],inactive
same,outcome,[13],inactive
same,SSMD,[14],-5.07
same,cell count,[14],6670
same,plate-normalised HSF1 focus index,[14],0.769 (inactive)
same,log fold change Tl+ flux,F380Y/beta1,-0.0154 (inactive)
same,log fold change Tl+ flux,F380Y/beta4,0.00828 (inactive)
same,log fold change Tl+ flux,[10],0.0324 (inactive)
same,log fold change Tl+ flux,R275C/beta4,0.0135 (inactive)
C[C@]12CCC(=O)C=C1CC[C@@H]1[C@@H]2CC[C@@]2(C)[C@H]1CC[C@]2(C)O,outcome,[11],inactive
same,outcome,[12],inactive
same,log fold change Tl+ flux,F380Y/beta1,0.0212 (inactive)
same,log fold change Tl+ flux,F380Y/beta4,-0.105 (active)
same,log fold change Tl+ flux,[10],0.0144 (inactive)
same,log fold change Tl+ flux,R275C/beta4,0.00989 (inactive)
CCN(C(C)=O)c1cccc(-c2ccnc3c(C#N)cnn23)c1,z-score,[5],-0.583 (inactive)
same,mean signal,[3],228 (inactive)
same,red/green cell ratio (normalised),[4],1.11 (inactive)
same,normalised cell number,[4]; [18],1.1
same,normalised cell number,[4]; [19],1.22
same,z-score,[15]; [20],0.804 (inactive)
same,z-score,[15]; [21],0.277
same,remaining NAD,[16],10 nM (inactive)
same,z-score,[9],0.945 (inactive)
CN=C1CN(O)C(c2ccccc2)=c2cc(Cl)ccc2=N1,inhibition,[1],6.92%
same,score,[2],1.19
same,z-score,[5],0.413 (inactive)
same,mean signal,[3],209 (inactive)
same,z-score,[9],0.34 (inactive)
same,log fold change Tl+ flux,F380Y/beta1,0.0256 (inactive)
same,log fold change Tl+ flux,F380Y/beta4,0.0618 (inactive)
same,log fold change Tl+ flux,[10],0.00615 (inactive)
same,log fold change Tl+ flux,R275C/beta4,0.0262 (inactive)
CC12CCC(=O)C=C1CCC1C2CCC2(C)C(O)CCC12 (configuration not stated),z-score,[9],-0.235 (inactive)
same,log fold change Tl+ flux,F380Y/beta1,0.0232 (inactive)
same,log fold change Tl+ flux,F380Y/beta4,-0.0491 (inactive)
same,log fold change Tl+ flux,[10],-0.042 (inactive)
same,log fold change Tl+ flux,R275C/beta4,-0.00525 (inactive)
COc1ccc2[nH]cc(C3=CCNCC3)c2c1,z-score,[5],-1.09 (inactive)
same,mean signal,[3],255 (inactive)
same,remaining activity,[17],103% (inactive)
same,z-score,[9],-1.57 (inactive) and -0.95 (inactive)
same,log fold change Tl+ flux,F380Y/beta1,0.0695 (inactive)
same,log fold change Tl+ flux,F380Y/beta4,0.0777 (inactive)
same,log fold change Tl+ flux,[10],0.0216 (inactive)
same,log fold change Tl+ flux,R275C/beta4,0.0779 (inactive)
CN1CC[C@@H](c2ccc(F)cc2)[C@H](COc2ccc3c(c2)OCO3)C1,z-score,[5],-0.473 (inactive)
same,log fold change Tl+ flux,F380Y/beta1,0.0692 (inactive)
same,log fold change Tl+ flux,F380Y/beta4,0.102 (active)
same,log fold change Tl+ flux,[10],-0.0237 (inactive)
same,log fold change Tl+ flux,R275C/beta4,0.0863 (active)
Oc1cc2c(cc1O)[C@H]1c3ccccc3CN[C@@H]1CC2,z-score,[5],-4.26 (active)
same,mean signal,[3],249 (inactive)
same,remaining activity,[17],97.5% (inactive)
same,z-score,[9],-1.23 (inactive)
same,log fold change Tl+ flux,F380Y/beta1,0.0598 (inactive)
same,log fold change Tl+ flux,F380Y/beta4,-0.0725 (inactive)
same,log fold change Tl+ flux,[10],0.0857 (inactive)
same,log fold change Tl+ flux,R275C/beta4,0.0776 (inactive)
C[C@]12CC(=CO)C(=O)C[C@@H]1CC[C@@H]1[C@@H]2CC[C@@]2(C)[C@H]1CC[C@]2(C)O,z-score,[15]; [20],0.172 (inactive)
same,z-score,[15]; [21],0.741
same,log fold change Tl+ flux,F380Y/beta1,0.204 (active)
same,log fold change Tl+ flux,F380Y/beta4,0.113 (active)
same,log fold change Tl+ flux,[10],0.208 (active)
same,log fold change Tl+ flux,R275C/beta4,0.148 (active)
C=CCN1CC[C@]23c4c5ccc(O)c4O[C@H]2C(=O)CCC3(O)[C@H]1C5 (some centres not stated),mean signal,[3],247 (inactive)
c1ccc(Cn2ccnc2)cc1,z-score,[5],0.238 (inactive)
same,mean signal,[3],248 (inactive)
same,z-score,[9],0.075 (inactive)
same,log fold change Tl+ flux,F380Y/beta1,-0.0465 (inactive)
same,log fold change Tl+ flux,F380Y/beta4,-0.0022 (inactive)
same,log fold change Tl+ flux,[10],-0.0094 (inactive)
same,log fold change Tl+ flux,R275C/beta4,-0.0192 (inactive)
Cc1ccc(-c2nc3ccc(C)cn3c2CC(=O)N(C)C)cc1,z-score,[5],-0.569 (inactive)
same,mean signal,[3],258 (inactive)
same,remaining NAD,[16],10 nM (inactive)
same,z-score,[9],1.03 (inactive)
same,log fold change Tl+ flux,F380Y/beta1,0.0272 (inactive)
same,log fold change Tl+ flux,F380Y/beta4,-0.00795 (inactive)
same,log fold change Tl+ flux,[10],-0.0144 (inactive)
same,log fold change Tl+ flux,R275C/beta4,0.00879 (inactive)
CN1CC[C@@]23CCCC[C@@H]2[C@@H]1Cc1ccc(O)cc13,z-score,[5],-0.569 (inactive)
same,mean signal,[3],229 (inactive)
same,log fold change Tl+ flux,[10],0.0222 (inactive)
Cc1ncc2n1-c1ccc(Cl)cc1C(c1ccccc1F)=NC2,z-score,[5],-0.669 (inactive)
same,mean signal,[3],220 (inactive)
same,z-score,[9],0.59 (inactive)
same,log fold change Tl+ flux,F380Y/beta1,-0.386 (active)
same,log fold change Tl+ flux,F380Y/beta4,-0.197 (active)
same,log fold change Tl+ flux,[10],-0.019 (inactive)
same,log fold change Tl+ flux,R275C/beta4,0.138 (active)
